HT1080-NT tox – kills 2HG-producing HT-1080-NT fibrosarcoma cells; Potency, µM (titrated, usually from 46.1 µM), for the others: top-dose activity, negative = less viability, most hits filed as cytotoxic; 360,000 tested, 1.6% active; HT-1080-NT fibrosarcoma viability, CellTiter-Glo ATP luminescence, 48 h;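 also: NT is the 2HG producing partner of a matched IDH1 knockdown line; potency is read from the fitted curve at half-maximal effect; 0% = DMSO-treated cells and -100% = media-only wells without cells; nearly all actives have a fitted effect of over 55% in size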
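Fibrosarcoma NT cells, 750 per well in 5% FBS RPMI, were exposed to compound for 48 hours. Viability: CellTiter-Glo luminescence.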
IL-1B inflam inh – blocks inflammasome-driven IL-1 beta release. 360,000 tested, 4.7% active. activity change, % at 57.5 µM. THP-1 LPS/ATP IL-1B secretion, AlphaLISA, 16 h; active compounds read low; in the data active = activity change below about -50%; inconclusive = mostly about -30% to -49%
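THP-1 cells pretreated 1 hr with compounds (up to 57.5 uM final), then stimulated with LPS (250 ng/mL final) plus ATP (1.25 mM final); secreted IL-1B measured by AlphaLISA after 16 hr, decreased signal indicating inhibition.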
DT40 TDP1 CPT – DT40-hTDP1 cell growth loss with CPT; Potency, µM (top dose mostly 46.2 µM), without a hit: top-dose activity change, negative = growth inhibition, usual class: inhibitors; 420,000 tested, 12% active; chicken DT40 Tdp1-/-;hTDP1 cells + 20 nM CPT, ATP luminescence, 48 h; also: potency is read from the fitted curve at half-maximal effect; nearly all actives have a fitted effect of over 55% in size
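Chicken DT40 Tdp1-/- cells stably complemented with human TDP1 were seeded at 400 cells/well in medium containing 20 nM camptothecin, exposed to pin-transferred compounds, and grown at 37 °C for at least 48 hr. Viability was read as ATP luminescence.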
DT40 TDP1 no CPT – qHTS for Inhibitors of human tyrosyl-DNA phosphodiesterase 1 (TDP1): qHTS in cells in absence of CPT; DT40 Tdp1-/- hTDP1 cells, no CPT, ATP luminescence, 48 h; Potency, µM (top dose mostly 46.2 µM), inactives show top-dose activity change, negative = growth inhibition, hits mostly inhibitors; 420,000 tested, 15% active; AID 686978, 2013; also: potency is read from the fitted curve at half-maximal effect; nearly all actives have a fitted effect of over 55% in size
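Growth of hTDP1-complemented DT40 Tdp1-knockout cells is measured by ATP luminescence after at least 48 hr compound exposure at 37 °C, with DMSO substituting for the 20 nM CPT used in the parallel screen.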
HT1080 IDH1KD tx – kills HT-1080 cells with IDH1 knockdown | HT-1080 IDH1 knockdown viability, ATP luminescence, 48 h | Potency, µM (doses to about 46.1 µM), inactives show at the highest dose activity, negative = toxicity, hits mostly cytotoxic | 360,000 tested, 2% active;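 also: potency is read from the fitted curve at half-maximal effect; 0% = DMSO wells and -100% = cell-free medium wells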
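Knockdown cells (IDH1KD HT-1080) received compounds 2 h after plating at 750 cells/well and were kept 48 h at 37 °C in 5% FBS RPMI. A CellTiter-Glo luminescence read gave % activity for curve fitting.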
* hit, by the source's call; i = inactive; ? = inconclusive; . = not tested or not shown. Most compounds without a hit are left out; they make up all but 19% or so of the library. Unless noted, calls follow the shape of the dose curve; as a rule, active = well fitted curve in the direction sought with a large enough effect; inconclusive = small, poorly fitted or top-dose-only effect, or another doubt; inactive = no such curve, though single readings can be large; an effect the other way counts as inactive or inconclusive. Unless noted, % is scaled to controls: 0 for no effect and ±100 for the full control effect.

SMILES	HT1080-NT tox	IL-1B inflam inh	DT40 TDP1 CPT	DT40 TDP1 no CPT	HT1080 IDH1KD tx
CN1CCc2c(n(CC(O)CN(CCO)CCO)c3ccccc23)C1=O (centres undefined)	-9%	-4	2%	-16%	0%
C=CCN(C(=O)CNC(=O)c1cccs1)C(C(=O)NC(C)(C)C)c1ccccc1 (centres undefined)	-1%	0	1%	1%	14%
O=C(CCC1N=C2c3ccccc3N=C(SCc3ccccc3Cl)N2C1=O)N1CCN(c2ccccc2)CC1 (centres undefined)	.	.	?	21µM*	.
CC(O)CNc1nc2sc3c(c2c(=O)n1CCc1ccccc1)CCCCC3 (centres undefined)	?	-82*	23µM*	16µM*	?
CCOC(=O)c1ccccc1NC(=O)CSc1ccc(-c2sc(-c3ccccc3)nc2C)nn1	.	.	?	18µM*	.
CC1C(=O)C(C)C(c2cc(Br)ccc2O)NC1c1cc(Br)ccc1O (centres undefined)	13µM*	-97*	-26%	?	?
Cc1cccc(N2CC(C(=O)Nc3nnc(SCC(=O)N4CCOCC4)s3)CC2=O)c1 (centres undefined)	1%	3	1%	18%	5%
NNC(=O)CSc1nnnn1-c1ccccc1	-1%	74	-4%	-5%	4%
O=C(CCn1cnc2ccccc2c1=O)Nc1nc(-c2ccc(Br)cc2)cs1	-13%	-9	?	16µM*	-23%
CC(C(=O)O)c1ccc2c(c1)Cc1cccnc1O2 (centres undefined)	.	.	-9%	?	.
O=S(=O)(NC1CC1)c1ccc(S(=O)(=O)N(Cc2ccccn2)C2CCCC2)cc1	-4%	4	0%	-18%	5%
COc1ccc(Cl)cc1S(=O)(=O)N1CCN(C(=O)c2n[nH]c(=O)c3ccccc23)CC1	?	29	18µM*	16µM*	?
Cc1ccc(C(=O)COC(=O)C2C3C=CC(C3)C2C(=O)OCC(=O)c2ccc(C)c(C)c2)cc1C (centres undefined)	3%	-53*	?	?	-1%
O=C(Cc1ccccc1)NC(Nc1cccc2ccccc12)C(Cl)(Cl)Cl (centres undefined)	0%	30	?	26µM*	-3%
Brc1ccc(OCCOc2cccc3cccnc23)cc1	-2%	31	-15%	-28%	-4%
Fc1ccc(-c2nnc(-n3nnc4ccccc43)c3ccccc23)cc1	9%	-21	?	12µM*	22%
COc1ccc(CSC2=CS(=O)(=O)c3ccccc3N2)cc1	-8%	?	5%	?	-13%
Cc1oc(-c2ccccc2Cl)nc1CS(=O)CC(=O)NC1CC1 (centres undefined)	13%	-1	0%	-19%	10%
COc1cc2c(NC3CCN(C(C)C)CC3)nc(N3CCCN(C)CC3)nc2cc1OCCOCCN1CCCC1	.	.	10µM*	14µM*	.
CCCCOc1ccc(C(=O)NNC(=S)NC(=O)CC)cc1	?	-96*	4.6µM*	2.6µM*	?
CCC(=O)N1CCCC(C(=O)c2ccc(-c3ccccc3)cc2)C1 (centres undefined)	-3%	-68*	?	?	-29%
CCOc1cc2[nH]c(=S)n(CCCN3CCOCC3)c(=O)c2cc1OCC	9%	8	?	?	8%
COc1ccc(C)cc1NC1(c2ccccc2)C(=O)c2ccccc2C1=O	.	.	9%	4%	.
COc1ccccc1CNC(=O)CCc1c(C)nn(-c2ccc(N3CCCCC3)nn2)c1C	.	.	?	26µM*	.
Cc1ccc(CNC(=O)CCSCc2ccc(C)cc2)cc1	14%	7	2%	-16%	5%
SMILES	HT1080-NT tox	IL-1B inflam inh	DT40 TDP1 CPT	DT40 TDP1 no CPT	HT1080 IDH1KD tx
COc1cc(NC(=O)c2nn(C)c3c2CS(=O)(=O)c2ccccc2-3)cc(OC)c1	-11%	0	?	16µM*	0%
CCCCc1ccc(NC(=O)Nc2cnccn2)cc1	?	15	15µM*	23µM*	?
Fc1ccc(NC(=S)N2CCCc3ccccc32)cc1	-9%	31	-9%	?	-19%
O=C(COc1ccc(Cl)cc1)Nc1cc(NC(=O)COc2ccc(Cl)cc2)cc(C(=O)O)c1	-1%	12	3%	-3%	4%
Cc1c(C(=O)NCc2ccc3c(c2)OCO3)sc2nc(-c3ccccc3)cn12	4%	-17	?	15µM*	7%
Cc1ccc(S(=O)(=O)CC(=O)c2ccc3c(c2)OCCO3)cc1	-8%	15	-5%	-8%	14%
C/C(=N\NC(=O)c1ccc(Cl)cc1)c1ccccn1	?	-92*	0.58µM*	0.52µM*	?
C=C(C(=O)c1ccccc1)C(NC(C)(C)C)c1ccccc1 (centres undefined)	6.5µM*	-101*	2.1µM*	2.3µM*	5.8µM*
COCCn1c(=O)[nH]c2cc(C(=O)NCCN3CCN(c4cccc(Cl)c4)CC3)ccc2c1=O	-19%	22	15µM*	3.3µM*	-25%
Oc1cccc(/C=N/NC(=S)Nc2cccnc2)c1O	?	-96*	2.3µM*	4.6µM*	?
CCCc1cc(C(=O)OC)c2ccccc2n1	-1%	44	-23%	?	8%
Cc1ccnc(Nc2nc(-c3ccc(F)cc3)cs2)c1	-2%	-93*	?	?	-25%
CCOc1ccccc1C(=O)Nc1c(C(=O)Nc2ccc(F)cc2)oc2ccccc12	.	.	4.1µM*	2.3µM*	.
Cc1ccc2ccccc2c1C(O)c1ncc(-c2ccc(C(F)(F)F)cc2)[nH]1 (centres undefined)	?	-1	?	?	?
COc1ccc(C(=O)N=c2sc3ccccc3n2C)cc1OC	13%	1	?	15µM*	12%
COCCNC(=O)/C(C#N)=C/c1c(N2CCN(c3ccccc3)CC2)nc2ccccn2c1=O	25%	-3	-30%	18µM*	0%
CC1(C)C[C@@H]2C[C@@](C)(CN2C(=O)c2cc(COc3cccc(C(F)(F)F)c3)on2)C1	-29%	-61*	?	18µM*	-30%
O=c1oc2ccccc2c(N2CCN(c3ccc(F)cc3)CC2)c1CN1CCCC1	.	.	?	16µM*	.
CC(C)N(C)C1=CC(=O)C(N(C)C(C)C)=CC1=O	-5%	-11	23µM*	?	2%
COCCCNS(=O)(=O)c1ccc(S(=O)(=O)N2CCCC2)cc1	-2%	0	-14%	-4%	-3%

Screening results deposited in PubChem by National Center for Advancing Translational Sciences (NCATS).
